Where “and” joins values, the source holds several entries; their conditions need not be identical. Equal values may be shown once. Results filed as inconclusive are left out. Values without a mark were called inactive. Calls of active or inactive are those of the source. Calls come from the whole dose curve; as a rule, active = well fitted curve in the direction sought with a large enough effect; inconclusive = small, poorly fitted or top-dose-only effect, or another doubt; inactive = no such curve, though single readings can be large; an effect the other way counts as inactive or inconclusive.
Potency is the fitted concentration of half-maximal effect.

The nature of the first test: Quantitative highthroughput screen to assess conditional lethalithy of SEM cells grown in RPMI1640 with dialyzed fetal bovine serum (RPMI+ds) (AID 1963884).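 For viability: 100% = DMSO control wells and 0% = empty wells without cells.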 Note: nearly all actives have a fitted effect of over 35% in size. The conditions noted are these: SEM B-ALL cells, RPMI+dialyzed FBS, CellTiter-Glo viability, 48 h; series mostly up to 45.8 µM; viability: at the top concentration. In outline:
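Each medium arm—HPLM with 10% dialyzed FBS, or RPMI1640 with 5 mM glucose and 10% untreated or dialyzed FBS—was screened against an 11-point, 3-fold compound titration for 48 h at 37 °C, with CellTiter-Glo luminescence as endpoint.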
Consider `NCCCC(O)(P(=O)(O)O)P(=O)(O)O`, for which the Potency was 3.72 µM (active).
On the same count and under the same terms, under `COc1cc2nc(N3CCN(C(=O)c4ccco4)CC3)nc(N)c2cc1OC` stands 7.43 µM (active).
On the same count and under the same terms, the figure for `Cn1cc(C2=C(c3c4n(c5ccccc35)CCC(CN)C4)C(=O)NC2=O)c2ccccc21` (stereo unspecified) is 11.8 µM (active).
Regarding `CNC(=O)c1c(-c2ccc(F)cc2)oc2cc(N(CCO)S(C)(=O)=O)c(C3CC3)cc12`, the Potency is 0.264 µM (active).
Take `S=C(NCc1ccc2c(c1)OCO2)N1CCN(c2ncnc3c2oc2ccccc23)CC1`: the Potency is 27 µM (active).
Same read-out and setting: under `CC(C)(C)NC(=O)Nc1cccc(Nc2ncc(F)c(NC(C)(C)CO)n2)c1` stands 6.62 µM (active).
Still for that read-out and setting: the figure for `CNC(=O)c1cc(Oc2ccc(NC(=O)Nc3ccc(Cl)c(C(F)(F)F)c3)c(F)c2)ccn1` is 0.332 µM (active).
The same measure, in the same setting: the figure for `CC1(C)CCC(CN2CCN(c3ccc(C(=O)NS(=O)(=O)c4ccc(NCC5CCOCC5)c([N+](=O)[O-])c4)c(Oc4cnc5[nH]ccc5c4)c3)CC2)=C(c2ccc(Cl)cc2)C1` is 0.0264 µM (active); for `Cc1cccc(Nc2nc(N[C@@H]3CCCC[C@H]3N)ncc2C(N)=O)c1` it is 2.35 µM (active).
With `O=C(CN1C(=O)C2(CCCC2)NC[C@H]1c1cc(F)cc(F)c1)Nc1ccc2c(c1)C[C@@]1(C2)C(=O)Nc2ncccc21`, the “viability” value was 100%.
For the compound `Cc1ccc2nc(NCCN)c3ncc(C)n3c2c1`, the Potency is 20.9 µM (active).
As for `O=C(O)C1=CC(O)C(O)[C@H](O)C1` (stereo partly specified), the “viability” value is 115%.
Consider `COc1cc(OC2CCN(C)CC2)ccc1Nc1ncc2c(n1)n(C1CCCC1)c(=O)n2C`, for which the Potency was 14.8 µM (active).
On the same count and under the same terms, the figure for `c1nc2nc(Nc3ccc(N4CCOCC4)cc3)nc(NC3CCCCC3)c2[nH]1` is 2.35 µM (active).
In the case of `COc1cc2c(N3CCN(C(=O)Nc4ccc(OC(C)C)cc4)CC3)ncnc2cc1OCCCN1CCCCC1`, the Potency was 0.132 µM (active).
The same measure, in the same setting: under `CS(=O)(=O)c1cccc(CNc2nc(Nc3ccc4c(c3)CCC(=O)N4)ncc2C(F)(F)F)c1` stands 6.62 µM (active); under `O=C(Nc1nnc(-c2ccco2)o1)c1cc(-c2ccccc2)nc2ccccc12`, 20.9 µM (active); under `COc1ccc(-c2cc3c(C)nc(N)nc3n(C3CCC(OCCO)CC3)c2=O)cn1` (stereo unspecified), 1.87 µM (active).
As for `COc1cc2ncnc(Nc3cccc(Cl)c3)c2cc1OC`, the Potency was 0.372 µM (active).
Turning to `CN(C)c1ccc2cc(C(=O)N[C@@H](CCCN=C(N)CCl)C(=O)NCc3ccccc3)ccc2c1`, the Potency is 26.4 µM (active).
On the same count and under the same terms, the figure for `CC[C@@]1(O)C[C@H](O[C@H]2C[C@H](N(C)C)[C@H](O[C@H]3C[C@H](O)[C@H](O[C@H]4CCC(=O)[C@H](C)O4)[C@H](C)O3)[C@H](C)O2)c2c(cc3c(c2O)C(=O)c2c(O)cccc2C3=O)[C@@H]1C(=O)OC` is 0.0662 µM (active); for `Cc1nc(N)sc1-c1ccnc(Nc2ccc(N3CCOCC3)cc2)n1` it is 2.09 µM (active).

The next test is described as follows: Cellular viability qHTS for adrenocortical cancer (ACC) cell line SW-13 (AID 1963989).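 For activity (max response): cells grown in serum-free medium with ITS supplement; % is set by controls: 0 for no effect and ±100 for the full control effect.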 Note: nearly all actives have a fitted effect of over 65% in size. Conditions: SW-13 ACC cells viability, CellTiter-Glo, 48 h; activity (max response): active compounds read low. An outline of the steps: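 SW-13 cells in ITS-supplemented serum-free DMEM were plated overnight, then exposed for 48 h at 37C to compound titrations (up to 46 uM final). Viability was read by CellTiter-Glo luminescence; four-parameter logistic fits gave IC50 and efficacy.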
Turning to `Nc1nc(=S)c2[nH]cnc2[nH]1`, the Potency is 3.26 µM (active) and 2.82 µM (active).
As to `NCCCC(O)(P(=O)(O)O)P(=O)(O)O`, the activity (max response) is -4.27%.
The same measure, in the same setting: under `COc1cc2nc(N3CCN(C(=O)c4ccco4)CC3)nc(N)c2cc1OC` stands -8.85%.
Consider `CN(C)c1ccc(-c2nc3ncc(Cl)c(N4CCN(CC(=O)Nc5nccs5)CC4)c3[nH]2)cc1`, for which the activity (max response) was -12.9%.
Consider `Cn1cc(C2=C(c3c4n(c5ccccc35)CCC(CN)C4)C(=O)NC2=O)c2ccccc21` (stereo unspecified), for which the activity (max response) is -20.5%.
Still for that read-out and setting: the figure for `CNC(=O)c1c(-c2ccc(F)cc2)oc2cc(N(CCO)S(C)(=O)=O)c(C3CC3)cc12` is -0.986%.
Take `CNC(=O)c1cc(Oc2ccc(NC(=O)Nc3ccc(Cl)c(C(F)(F)F)c3)c(F)c2)ccn1`: the Potency was 3.98 µM (active).
For the compound `CCC(C(=O)O)C1CCC(C)C(C(C)C(O)C(C)C(=O)C(CC)C2OC3(C=CC(O)[C@@]4(CC[C@](C)(C5CC[C@@](O)(CC)C(C)O5)O4)O3)C(C)CC2C)O1` (stereo partly specified), the Potency was 2.82 µM (active).
Consider `CC1(C)CCC(CN2CCN(c3ccc(C(=O)NS(=O)(=O)c4ccc(NCC5CCOCC5)c([N+](=O)[O-])c4)c(Oc4cnc5[nH]ccc5c4)c3)CC2)=C(c2ccc(Cl)cc2)C1`, for which the activity (max response) is -2.3%.
For the compound `NC1(c2ccc(-c3nc4ccn5c(=O)[nH]nc5c4cc3-c3ccccc3)cc2)CCC1`, the Potency was 20.6 µM (active) and 17.8 µM (active).
The same measure, in the same setting: under `Cc1cccc(Nc2nc(N[C@@H]3CCCC[C@H]3N)ncc2C(N)=O)c1` stands 25.1 µM (active).
As to `CNC(=O)c1cc(Oc2ccc(NC(=O)Nc3ccc(Cl)c(C(F)(F)F)c3)cc2)ccn1`, the Potency is 8.91 µM (active) and 11.6 µM (active).
The same measure, in the same setting: under `N#CCNC(=O)c1ccc(-c2ccnc(Nc3ccc(N4CCOCC4)cc3)n2)cc1` stands 25.1 µM (active).
In the case of `CN1CCN(c2cc(C(=O)Nc3ccc4c(c3)-c3c(c(C(N)=O)nn3-c3ccc(F)cc3)CC4)c(Cl)cn2)CC1`, the activity (max response) is -15.3%.
In the case of `O=C(CN1C(=O)C2(CCCC2)NC[C@H]1c1cc(F)cc(F)c1)Nc1ccc2c(c1)C[C@@]1(C2)C(=O)Nc2ncccc21`, the activity (max response) is -4.31%.
Consider `Cc1ccc2nc(NCCN)c3ncc(C)n3c2c1`, for which the Potency is 6.31 µM (active).
On to `O=C(O)C1=CC(O)C(O)[C@H](O)C1` (stereo partly specified), for which the activity (max response) is -8.83%.
Turning to `CC(C)c1cc(C(=O)N2Cc3ccc(CN4CCN(C)CC4)cc3C2)c(O)cc1O`, the Potency was 0.398 µM (active).
Regarding `C[C@@H](N)c1ccc(C(=O)Nc2ccnc3[nH]ccc23)cc1`, the Potency was 25.1 µM (active).
Still for that read-out and setting: under `C1CCC(C(CC2CCCCN2)C2CCCCC2)CC1` (stereo unspecified) stands 7.08 µM (active); under `O=C(Nc1nnc(-c2ccco2)o1)c1cc(-c2ccccc2)nc2ccccc12`, 20 µM (active); under `COc1ccc(-c2cc3c(C)nc(N)nc3n(C3CCC(OCCO)CC3)c2=O)cn1` (stereo unspecified), 1.12 µM (active).
Still for that read-out and setting: under `Nc1nc(Nc2ccc(S(N)(=O)=O)cc2)nn1C(=O)c1c(F)cccc1F` stands 3.55 µM (active); under `COc1cc2ncnc(Nc3cccc(Cl)c3)c2cc1OC`, 5.62 µM (active).
Turning to `CN(C)c1ccc2cc(C(=O)N[C@@H](CCCN=C(N)CCl)C(=O)NCc3ccccc3)ccc2c1`, the activity (max response) is -6.76%.
`CC[C@@]1(O)C[C@H](O[C@H]2C[C@H](N(C)C)[C@H](O[C@H]3C[C@H](O)[C@H](O[C@H]4CCC(=O)[C@H](C)O4)[C@H](C)O3)[C@H](C)O2)c2c(cc3c(c2O)C(=O)c2c(O)cccc2C3=O)[C@@H]1C(=O)OC`: the Potency is 10 µM (active).
`O=C(Nc1cccnc1)N1CCC(Cc2cccc(Oc3ccc(C(F)(F)F)cn3)c2)CC1`: the Potency is 15.8 µM (active).
With `CC(C)C[C@H](NC(=O)CNC(=O)c1cc(Cl)ccc1Cl)B(O)O`, the Potency was 2 µM (active).
For `Cc1nc(N)sc1-c1ccnc(Nc2ccc(N3CCOCC3)cc2)n1`, the activity (max response) was 4.45%.

For the origin of these results see PubChem BioAssay (NCATS).
